Reference: the supplement of paper PMC6522484
± gives the standard deviation of the averaged measurements.

Tests used:
DLD1 [1] = experiment: cell viability (CellTiter-Glo) relative to plate median (fraction of plate median); higher = more viable cells; conditions: 5 µM; treatment time 24 h; reporter: 7TFP
How it was run: (§1)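 For this screen, colorectal cancer cell lines carrying stable lentiviral TCF/Wnt firefly luciferase reporters, either 7TFP or TCF4/Wnt, were seeded into 384-well plates. A day's wait of 24 h preceded addition of library compounds at a final 5 µM, which stayed on the cells for 24 h. Firefly luciferase or CellTiterGlo luminescence, read on parallel plates, was normalised to the plate median per well, and the reported value is the mean of two independent replicates.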

HCT116 = experiment: as above; conditions: 5 µM; treatment time 24 h; reporter: TCF4/Wnt
How it was run: as §1

SW480 [2] = experiment: as above; conditions: 5 µM; treatment time 24 h; reporter: 7TFP
How it was run: as §1

DLD1 [3] = experiment: TCF/Wnt firefly luciferase reporter signal relative to plate median (fraction of plate median); higher = higher Wnt reporter signal; conditions: 5 µM; treatment time 24 h; reporter: 7TFP
How it was run: as §1

SW480 [4] = experiment: as above; conditions: 5 µM; treatment time 24 h; reporter: 7TFP
How it was run: as §1

Row | SMILES | cell viability (DLD1 [1]) | cell viability (HCT116) | cell viability (SW480 [2]) | TCF/Wnt firefly luciferase reporter signal (DLD1 [3]) | TCF/Wnt firefly luciferase reporter signal (SW480 [4])
1 | CCCC(=O)O[C@]1(C(=O)CO)CC[C@H]2[C@@H]3CCC4=CC(=O)CC[C@]4(C)[C@H]3[C@@H](O)C[C@@]21C | 0.965 ± 0.03 | 0.958 ± 0.16 | 1.02 | 0.895 ± 0.016 | 0.956 ± 0.0057
2 | CO/N=C1\CN(c2nc3c(cc2F)c(=O)c(C(=O)O)cn3C2CC2)CC1CN (stereo not given) | 1.04 ± 0.06 | 1.09 ± 0.057 | 0.995 ± 0.021 | 0.971 ± 0.11 | 1.06 ± 0.042
3 | Fc1ccc(C(c2ccc(F)cc2)N2CCN(C/C=C/c3ccccc3)CC2)cc1 | 1.06 ± 0.042 | 0.962 ± 0.069 | 1.06 ± 0.057 | 0.961 ± 0.18 | 0.917 ± 0.016
4 | O[C@H]1[C@H](O)[C@@H](O)[C@H](O)[C@@H](O)[C@H]1O | 0.938 ± 0.03 | 0.922 ± 0.097 | 0.931 ± 0.0057 | 1.12 ± 0.042 | 1.07 ± 0.035
5 | COc1cc2c(cc1OC)C(=O)OC2 | 0.982 ± 0.054 | 1.12 | 1.025 ± 0.0071 | 1.22 ± 0.014 | 1.06 ± 0.014
6 | CC(=O)O[C@H]1CC[C@]2(C)[C@H]3CC[C@@]4(C)[C@H](c5ccoc5)OC(=O)[C@H]5O[C@]54[C@]3(C)[C@H](OC(C)=O)C[C@H]2C1(C)C [3beta-ACETOXYDEOXODIHYDROGEDUNIN] | 1.03 ± 0.054 | 1.01 ± 0.077 | 0.949 ± 0.1 | 1.02 ± 0.061 | 1.04 ± 0.028
7 | C[C@]12CC[C@@H]3c4ccc(O)cc4CC[C@H]3[C@@H]1CC[C@@H]2O | 0.914 ± 0.11 | 1.01 ± 0.098 | 0.949 ± 0.024 | 1.07 ± 0.092 | 1.02 ± 0.021
8 | CC1(C)S[C@@H]2[C@H](N3C(=O)[C@@H](c4ccccc4)NC3(C)C)C(=O)N2[C@H]1C(=O)O | 1.05 ± 0.079 | 1.055 ± 0.0071 | 1.08 ± 0.071 | 1.15 ± 0.042 | 1.09 ± 0.014
9 | C[N+](C)(C)C[C@H](O)CC(=O)[O-] | 0.964 ± 0.028 | 0.976 ± 0.022 | 0.965 ± 0.014 | 0.921 ± 0.014 | 0.961 ± 0.069
10 | O=C(O)CCC(=O)Nc1ccc(S(=O)(=O)Nc2nccs2)cc1 | 0.9765 ± 0.0064 | 1.02 ± 0.028 | 1.04 ± 0.035 | 0.935 ± 0.12 | 1.03 ± 0.028
11 | C[N+]1(CCCCC[N+]2(C)CCCC2)CCCC1 | 0.998 ± 0.018 | 1.01 ± 0.039 | 0.995 ± 0.064 | 0.888 ± 0.21 | 0.98 ± 0.071
12 | C#CCCCCCCCCCCCC(O)CC(O)COC(C)=O (stereo not given) | 1.02 ± 0.021 | 1.05 ± 0.089 | 1.06 ± 0.014 | 1.08 ± 0.12 | 0.941 ± 0.098
13 | CC[C@H]1OC(=O)[C@H](C)[C@@H](O[C@H]2C[C@@](C)(OC)[C@@H](O)[C@H](C)O2)[C@H](C)[C@@H](O[C@@H]2O[C@H](C)C[C@H](N(C)C)[C@H]2O)[C@](C)(O)C[C@@H](C)[C@@H]2N[C@@H](COCCOC)O[C@H]([C@H]2C)[C@]1(C)O | 1.02 ± 0.049 | 0.991 ± 0.027 | 0.931 ± 0.0028 | 0.975 ± 0.05 | 0.998 ± 0.045
14 | COc1c(CC(=O)c2cc3c(cc2O)OC(C)(C)C(O)C3)ccc2c1C=CC(C)(C)O2 (stereo not given) | 1.02 ± 0.03 | 1.02 ± 0.035 | 0.911 ± 0.021 | 0.941 ± 0.039 | 0.929 ± 0.08
15 | CN1CCN(CCCN2c3ccccc3Sc3ccc(C(F)(F)F)cc32)CC1 | 0.999 ± 0.0014 | 1.08 ± 0.13 | 1.09 ± 0.028 | 1.21 ± 0.17 | 1.05 ± 0.14
